PubChem BioAssay (EPA / NIEHS)
Where “and” joins values, the source holds several entries; their conditions need not be identical. Equal entries are not always repeated. Records with an inconclusive call do not appear. Calls of active or inactive are those of the source. How the source made its calls: active means hit-call score of the fitted dose curve at least 0.9, where 1 is the maximum; inconclusive means response in the unintended direction; inactive means score below 0.9.

Key:
[1] = ACEA_AR_agonist_AUC_viability: ACEA Biosciences xCELLigence Real-Time Cell Analysis on Androgen Receptor Agonism for Viability (AID 2283775);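 on AC50: viability read 80 hours after compound addition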
How it was run: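 Viability endpoint from xCELLigence impedance in 22Rv1 prostate cells at 80 h. Eight-point series, 100 uM maximum final.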

[2] = ACEA_AR_antagonist_AUC_viability: ACEA Biosciences xCELLigence Real-Time Cell Analysis on Androgen Receptor Antagonism for Viability (AID 2283776);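 further: area under impedance growth curve at 80 h after dosing as viability; hits lower the growth signal relative to DMSO meaning cytotoxicity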
How it was run: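 22Rv1 human prostate cancer cells were seeded on electrode plates, monitored overnight, then exposed to eight 1:4 dilutions from 100 uM final. Impedance-based growth kinetics at 80 h gave an AUC viability endpoint normalized to DMSO.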

[3] = ACEA_ER_AUC_viability: ACEA Biosciences xCELLigence Real-Time Cell Analysis on Estrogen Receptor Agonism for Viability (AID 2283782);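 further: hit means loss of impedance signal meaning reduced cell growth or viability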
How it was run: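 Viability endpoint: reduced impedance area under the curve relative to DMSO, recorded by real-time electrode sensing over ~80 h of continuous exposure. Duplicate plates of T47D in hormone-depleted medium; eight concentrations, 1:4 dilutions, 100 uM maximum.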

[4] = tested on: frog Estrogen Receptor (ESR1), gene 398734; test: ATG_frER1_XSP1: Attagene TRANS-FACTORIAL Multi-Species (XSP1) HepG2 Assay for frog Estrogen Receptor (ESR1) (AID 2283777)
How it was run: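 HepG2 cells transiently transfected with GAL4-UAS reporter units and frog ER–Gal4 chimera were dosed for 24 h with 3 nM 6-alpha-fluorotestosterone present. Reporter mRNA was measured by RT-PCR and capillary electrophoresis; gain of signal fitted versus DMSO.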

[5] = target: chicken Estrogen Receptor (ESR1), ESR1 (gene 396099) (UniProt P06212); test: ATG_chERa_XSP1: Attagene TRANS-FACTORIAL Multi-Species (XSP1) HepG2 Assay for chicken Estrogen Receptor (ESR1) (AID 2283779)
Sequence of chicken Estrogen Receptor (ESR1), ESR1 (gene 396099) (P06212 whole entry, looked up, the tested form may be a part): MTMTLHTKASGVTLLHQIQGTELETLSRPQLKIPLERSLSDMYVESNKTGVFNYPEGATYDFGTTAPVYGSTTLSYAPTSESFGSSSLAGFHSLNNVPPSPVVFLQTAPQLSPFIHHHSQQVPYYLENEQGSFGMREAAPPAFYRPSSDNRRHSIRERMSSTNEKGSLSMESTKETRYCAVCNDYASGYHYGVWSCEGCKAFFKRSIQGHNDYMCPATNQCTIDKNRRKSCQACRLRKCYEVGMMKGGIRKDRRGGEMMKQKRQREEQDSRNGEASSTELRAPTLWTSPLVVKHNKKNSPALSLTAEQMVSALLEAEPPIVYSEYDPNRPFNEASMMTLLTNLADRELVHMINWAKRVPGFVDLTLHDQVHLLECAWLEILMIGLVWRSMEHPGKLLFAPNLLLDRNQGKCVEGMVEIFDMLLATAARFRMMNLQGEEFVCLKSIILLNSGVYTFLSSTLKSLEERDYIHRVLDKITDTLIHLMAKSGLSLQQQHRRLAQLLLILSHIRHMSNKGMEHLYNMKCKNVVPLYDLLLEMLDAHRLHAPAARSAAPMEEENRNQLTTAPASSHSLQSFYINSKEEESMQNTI
How it was run: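 Trans-activation of an exogenous chicken ERα–Gal4 chimera read as reporter transcript (RT-PCR, fluorescent labeling, capillary electrophoresis) after 24 h compound exposure of transfected HepG2; medium held 3 nM 6-alpha-fluorotestosterone. Positive-direction fit against DMSO.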

[6] = tested on: turtle Estrogen Receptor (ESR1), gene 101933533; test: ATG_trERa_XSP1: Attagene TRANS-FACTORIAL Multi-Species (XSP1) HepG2 Assay for turtle Estrogen Receptor (ESR1) (AID 2283781)
How it was run: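 Transactivation measured 24 h post-dose as reporter mRNA (RT-PCR, fluorescent capillary electrophoresis) from an NR-Gal4 turtle ER construct in HepG2. Medium included 3 nM 6-alpha-fluorotestosterone; increase over DMSO fitted.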

AR (gene 367) = AR (gene 367) (UniProt P10275); test: ACEA_AR_antagonist_80hr: ACEA Biosciences xCELLigence Real-Time Cell Analysis on Androgen Receptor Antagonism for Proliferation (AID 2283787);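 further: hits lower the impedance growth signal relative to DMSO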
Sequence of AR (gene 367) (P10275 whole entry, looked up): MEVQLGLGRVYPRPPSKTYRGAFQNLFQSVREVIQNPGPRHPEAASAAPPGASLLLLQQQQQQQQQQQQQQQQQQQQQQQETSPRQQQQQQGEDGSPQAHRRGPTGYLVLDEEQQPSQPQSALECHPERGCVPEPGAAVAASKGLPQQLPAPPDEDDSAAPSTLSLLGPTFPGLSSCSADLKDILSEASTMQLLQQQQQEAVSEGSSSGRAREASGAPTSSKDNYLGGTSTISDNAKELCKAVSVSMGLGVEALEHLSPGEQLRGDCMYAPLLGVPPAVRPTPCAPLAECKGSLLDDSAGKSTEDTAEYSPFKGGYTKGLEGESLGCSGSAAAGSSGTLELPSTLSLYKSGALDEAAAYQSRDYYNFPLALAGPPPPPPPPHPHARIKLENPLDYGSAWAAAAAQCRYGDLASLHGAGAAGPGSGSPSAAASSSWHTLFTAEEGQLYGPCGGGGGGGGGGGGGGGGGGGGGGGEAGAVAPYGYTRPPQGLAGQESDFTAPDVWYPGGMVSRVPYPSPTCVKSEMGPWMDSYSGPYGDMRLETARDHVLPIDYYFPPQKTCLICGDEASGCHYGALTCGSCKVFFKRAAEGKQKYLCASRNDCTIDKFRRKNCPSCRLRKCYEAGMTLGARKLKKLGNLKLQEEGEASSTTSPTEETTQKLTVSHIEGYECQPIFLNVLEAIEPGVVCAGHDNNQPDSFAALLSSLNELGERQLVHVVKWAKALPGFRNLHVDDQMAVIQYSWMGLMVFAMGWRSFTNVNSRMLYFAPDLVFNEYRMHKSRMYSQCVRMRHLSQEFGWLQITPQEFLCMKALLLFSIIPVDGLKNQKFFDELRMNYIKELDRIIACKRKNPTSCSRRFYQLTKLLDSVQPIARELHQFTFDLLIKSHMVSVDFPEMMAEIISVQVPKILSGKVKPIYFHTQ
How it was run: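 Impedance-based real-time growth of 22Rv1 prostate cells, read 80 h after dosing. Eight concentrations, 1:4 series, top 100 uM final (0.5% DMSO), n = 2; signal decrease scored against DMSO.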

[7] = target: Estrogen receptor beta (Homo sapiens) (UniProt Q92731); test: ATG_hERb_XSP1: Attagene TRANS-FACTORIAL Multi-Species (XSP1) HepG2 Assay for human Estrogen Receptor (ESR2) (AID 2283788)
Sequence of Estrogen receptor beta (Homo sapiens) (Q92731 whole entry, looked up, the tested form may be a part): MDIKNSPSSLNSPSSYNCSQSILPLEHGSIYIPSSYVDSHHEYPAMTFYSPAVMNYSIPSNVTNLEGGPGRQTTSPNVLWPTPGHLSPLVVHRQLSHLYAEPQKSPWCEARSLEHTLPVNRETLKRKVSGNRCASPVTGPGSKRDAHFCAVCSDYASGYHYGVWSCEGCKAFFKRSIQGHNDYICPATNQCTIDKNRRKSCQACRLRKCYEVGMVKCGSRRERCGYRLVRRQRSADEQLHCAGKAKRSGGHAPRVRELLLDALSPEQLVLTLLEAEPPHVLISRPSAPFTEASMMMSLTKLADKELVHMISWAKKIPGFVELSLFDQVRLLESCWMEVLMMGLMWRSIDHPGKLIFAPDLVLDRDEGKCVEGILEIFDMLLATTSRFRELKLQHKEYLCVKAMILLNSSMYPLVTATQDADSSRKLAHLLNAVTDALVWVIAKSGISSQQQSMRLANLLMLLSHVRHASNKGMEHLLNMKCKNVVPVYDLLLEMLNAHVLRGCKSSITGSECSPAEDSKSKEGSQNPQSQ
How it was run: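 HepG2 cells transiently transfected with multiplexed GAL4-UAS reporter units carrying chimeric human ERβ-Gal4; 24 h compound exposure with 3 nM 6-alpha-fluorotestosterone present. Reporter mRNA quantified by RT-PCR, FAM labelling and capillary electrophoresis; gain-of-signal fitted versus DMSO.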

[8] = ATG_M_06_XSP1: Attagene TRANS-FACTORIAL Multi-Species (XSP1) HepG2 Assay for M06 Transcription Factor (Internal Marker) (AID 2283790)
How it was run: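 This background-control readout tracks M06 reporter mRNA, measured by RT-PCR and capillary electrophoresis. HepG2 cells transiently carrying the GAL4-UAS reporter panel were dosed for 24 h with 3 nM 6-alpha-fluorotestosterone added for partial AR stimulation; increases were scored relative to DMSO.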

[9] = ATG_M_61_XSP1: Attagene TRANS-FACTORIAL Multi-Species (XSP1) HepG2 Assay for M61 Transcription Factor (Internal Marker) (AID 2283797)
How it was run: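 Background-control readout: reporter transcripts measured by RT-PCR and capillary electrophoresis 24 h after dosing transiently transfected HepG2 multi-reporter cells, with 3 nM 6-alpha-fluorotestosterone present. Fitted in the positive direction relative to DMSO.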

[10] = tested on: zebrafish Androgen Receptor (AR), gene 100005148; test: ATG_zfAR_XSP1: Attagene TRANS-FACTORIAL Multi-Species (XSP1) HepG2 Assay for zebrafish Androgen Receptor (AR) (AID 2283771)
How it was run: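 Gain-of-signal versus DMSO was measured as reporter transcripts quantified by RT-PCR, fluorescent labelling and capillary electrophoresis after 24 h chemical exposure. The cells were HepG2 expressing a chimeric zebrafish AR-GAL4, co-stimulated with 3 nM 6-alpha-fluorotestosterone.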

[11] = target: zebrafish Estrogen Receptor (ESR1), esr1 (gene 259252) (UniProt P57717); test: ATG_zfER1_XSP1: Attagene TRANS-FACTORIAL Multi-Species (XSP1) HepG2 Assay for zebrafish Estrogen Receptor (ESR1) (AID 2283772)
Sequence of zebrafish Estrogen Receptor (ESR1), esr1 (gene 259252) (P57717 whole entry, looked up, the tested form may be a part): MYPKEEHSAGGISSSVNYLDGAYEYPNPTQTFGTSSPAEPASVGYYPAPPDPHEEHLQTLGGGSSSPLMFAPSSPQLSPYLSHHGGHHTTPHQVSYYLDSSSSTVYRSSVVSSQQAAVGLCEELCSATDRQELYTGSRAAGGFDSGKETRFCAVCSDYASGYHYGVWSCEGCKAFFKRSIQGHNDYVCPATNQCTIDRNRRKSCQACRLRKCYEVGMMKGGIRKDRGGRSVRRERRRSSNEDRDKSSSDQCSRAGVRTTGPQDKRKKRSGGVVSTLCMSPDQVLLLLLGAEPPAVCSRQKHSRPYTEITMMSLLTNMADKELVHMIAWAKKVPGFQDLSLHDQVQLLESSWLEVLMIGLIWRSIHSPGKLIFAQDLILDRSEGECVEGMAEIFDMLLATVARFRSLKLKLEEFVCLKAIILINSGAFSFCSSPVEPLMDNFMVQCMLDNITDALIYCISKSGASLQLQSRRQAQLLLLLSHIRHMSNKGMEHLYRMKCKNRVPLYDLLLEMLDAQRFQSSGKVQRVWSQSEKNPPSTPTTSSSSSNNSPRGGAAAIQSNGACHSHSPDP
How it was run: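 HepG2 cells were transiently transfected with multiplexed GAL4-UAS reporter units driven by chimeric NR-GAL4 proteins, dosed for 24 h with 3 nM 6-alpha-fluorotestosterone present, and reporter mRNA quantified by RT-PCR and capillary electrophoresis versus DMSO.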

[12] = tested on: zebrafish Estrogen Receptor (ESR2B), gene 317733; test: ATG_zfER2b_XSP1: Attagene TRANS-FACTORIAL Multi-Species (XSP1) HepG2 Assay for zebrafish Estrogen Receptor (ESR2B) (AID 2283773)
How it was run: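 Medium contained 3 nM 6-alpha-fluorotestosterone. Reporter mRNA induction by exogenous zebrafish ER2b-Gal4 chimera was read 24 h post-dose in transiently transfected HepG2 cells, using RT-PCR, fluorescent labelling, HpaI digestion and capillary electrophoresis.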

[13] = tested on: frog Estrogen Receptor (ESR2), gene 100174814; test: ATG_frER2_XSP1: Attagene TRANS-FACTORIAL Multi-Species (XSP1) HepG2 Assay for frog Estrogen Receptor (ESR2) (AID 2283774)
How it was run: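 Reporter mRNA from a multiplexed TRANS system, measured by RT-PCR with fluorescent labelling and capillary electrophoresis, 24 hours after chemical exposure. Human HepG2 liver cells carried exogenous frog ER-Gal4 chimera; medium included 3 nM 6-alpha-fluorotestosterone; increases versus DMSO analysed.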

[14] = tested on: zebrafish Estrogen Receptor (ESR2A), gene 317734; test: ATG_zfER2a_XSP1: Attagene TRANS-FACTORIAL Multi-Species (XSP1) HepG2 Assay for zebrafish Estrogen Receptor (ESR2A) (AID 2283778)
How it was run: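 Reporter transcripts were quantified by RT-PCR, 6-FAM labelling, HpaI digestion and capillary electrophoresis after 24 h dosing. The cells were HepG2 transiently carrying a zebrafish ER2a–Gal4 construct plus multiplexed UAS reporters; medium contained 3 nM 6-alpha-fluorotestosterone.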

[15] = target: Estrogen receptor (Homo sapiens) (UniProt P03372); test: ATG_hERa_XSP1: Attagene TRANS-FACTORIAL Multi-Species (XSP1) HepG2 Assay for human Estrogen Receptor (ESR1) (AID 2283780)
Sequence of Estrogen receptor (Homo sapiens) (P03372 whole entry, looked up, the tested form may be a part): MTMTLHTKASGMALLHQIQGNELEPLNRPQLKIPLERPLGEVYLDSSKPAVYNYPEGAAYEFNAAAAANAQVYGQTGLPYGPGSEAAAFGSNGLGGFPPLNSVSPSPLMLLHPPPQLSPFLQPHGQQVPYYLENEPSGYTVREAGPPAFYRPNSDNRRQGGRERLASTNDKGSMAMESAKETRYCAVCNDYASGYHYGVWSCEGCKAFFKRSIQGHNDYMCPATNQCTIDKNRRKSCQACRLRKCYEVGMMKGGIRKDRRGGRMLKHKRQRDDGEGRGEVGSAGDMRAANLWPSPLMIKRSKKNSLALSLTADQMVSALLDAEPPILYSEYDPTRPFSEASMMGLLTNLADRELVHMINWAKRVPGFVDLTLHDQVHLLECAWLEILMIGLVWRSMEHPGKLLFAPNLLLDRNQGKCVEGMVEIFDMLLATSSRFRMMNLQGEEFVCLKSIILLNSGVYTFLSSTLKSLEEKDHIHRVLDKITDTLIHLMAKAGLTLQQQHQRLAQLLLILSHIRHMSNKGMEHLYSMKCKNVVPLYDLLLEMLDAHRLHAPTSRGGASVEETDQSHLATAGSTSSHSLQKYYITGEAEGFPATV
How it was run: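 Reporter transcripts from multiplexed GAL4-UAS units driven by NR-Gal4 chimeras in transiently transfected HepG2 were measured by RT-PCR with capillary electrophoresis 24 h post-dose, with 3 nM 6-alpha-fluorotestosterone present; gain-of-signal relative to DMSO.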

Measured: AC50

CCCCCCCC(=O)O
inactive: [1] | [2]

OC1CCCCC1
inactive: [1] | [2]

OC1CCC(C2CCCCC2)CC1 (stereo not drawn)
active: [1] 81.3 µM | [2] 50 µM | [3] 83 µM and 84.8 µM and 86.7 µM

CC(C)(C)c1cccc(C(C)(C)C)c1O
inactive: [1] | [2] | [3]

O=[N+]([O-])c1ccc(O)cc1
inactive: [1] | [2] | [3]

O=C(OCCOCCOC(=O)c1ccccc1)c1ccccc1
inactive: [1] | [2]

O=C(O)Cc1cc(I)c(Oc2cc(I)c(O)c(I)c2)c(I)c1
inactive: [3]
active: [1] 51.7 µM | [2] 46.6 µM

CCCCCCCCC(=O)O
inactive: [1] | [2]

Cc1oc(-c2ccccc2)nc1CCOc1ccc(C[C@H](Nc2ccccc2C(=O)c2ccccc2)C(=O)O)cc1
inactive: [4] | [5] | [6] | [7] | [8] | [9]
active: [1] 14 µM | [2] 14.4 µM | [3] 78.5 µM | AR (gene 367) 8.01 µM

CC(O)CO (stereo not drawn)
active: [2] 11.9 µM
inactive: [1] | [3]

CC(C)(C)c1ccc(O)c(C(C)(C)C)c1
active: [1] 17.4 µM | [2] 21 µM | [3] 17.3 µM

Cc1cc(C)c(O)c(C)c1
inactive: [1] | [2] | [3]

C=C(C)C(=O)OCCC(F)(F)C(F)(F)C(F)(F)C(F)(F)C(F)(F)C(F)(F)F
inactive: [1] | [2] | [3]

CCC(C)(C)C1CCC(O)CC1 (stereo not drawn)
active: [12] 10 µM | [15] 10 µM | [6] 10 µM
inactive: [10] | [11] | [13] | [1] | [2] | [4] | [14] | [5] | [3] | [8] | [9]

CCCCCCCCCCCCCCCS(=O)(=O)Oc1ccccc1
inactive: [1] | [2]
